Among all 310,000 compounds or so, about 14,000 (4.5%) showed an effect of 50% or more. Effects have a minus sign here. Many of the other results were omitted from the sample, so strong results are more common in it than they were.
target: human ether-à-go-go-related gene (hERG) potassium channel (human, UniProt Q12809); assay: primary screen, population patch clamp on CHO cells stably expressing hERG; higher = less effect of the substance
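Also: peak tail current of the secondary pulse compared with the same well before compound.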

Sequence of human ether-à-go-go-related gene (hERG) potassium channel (Q12809 whole entry, looked up): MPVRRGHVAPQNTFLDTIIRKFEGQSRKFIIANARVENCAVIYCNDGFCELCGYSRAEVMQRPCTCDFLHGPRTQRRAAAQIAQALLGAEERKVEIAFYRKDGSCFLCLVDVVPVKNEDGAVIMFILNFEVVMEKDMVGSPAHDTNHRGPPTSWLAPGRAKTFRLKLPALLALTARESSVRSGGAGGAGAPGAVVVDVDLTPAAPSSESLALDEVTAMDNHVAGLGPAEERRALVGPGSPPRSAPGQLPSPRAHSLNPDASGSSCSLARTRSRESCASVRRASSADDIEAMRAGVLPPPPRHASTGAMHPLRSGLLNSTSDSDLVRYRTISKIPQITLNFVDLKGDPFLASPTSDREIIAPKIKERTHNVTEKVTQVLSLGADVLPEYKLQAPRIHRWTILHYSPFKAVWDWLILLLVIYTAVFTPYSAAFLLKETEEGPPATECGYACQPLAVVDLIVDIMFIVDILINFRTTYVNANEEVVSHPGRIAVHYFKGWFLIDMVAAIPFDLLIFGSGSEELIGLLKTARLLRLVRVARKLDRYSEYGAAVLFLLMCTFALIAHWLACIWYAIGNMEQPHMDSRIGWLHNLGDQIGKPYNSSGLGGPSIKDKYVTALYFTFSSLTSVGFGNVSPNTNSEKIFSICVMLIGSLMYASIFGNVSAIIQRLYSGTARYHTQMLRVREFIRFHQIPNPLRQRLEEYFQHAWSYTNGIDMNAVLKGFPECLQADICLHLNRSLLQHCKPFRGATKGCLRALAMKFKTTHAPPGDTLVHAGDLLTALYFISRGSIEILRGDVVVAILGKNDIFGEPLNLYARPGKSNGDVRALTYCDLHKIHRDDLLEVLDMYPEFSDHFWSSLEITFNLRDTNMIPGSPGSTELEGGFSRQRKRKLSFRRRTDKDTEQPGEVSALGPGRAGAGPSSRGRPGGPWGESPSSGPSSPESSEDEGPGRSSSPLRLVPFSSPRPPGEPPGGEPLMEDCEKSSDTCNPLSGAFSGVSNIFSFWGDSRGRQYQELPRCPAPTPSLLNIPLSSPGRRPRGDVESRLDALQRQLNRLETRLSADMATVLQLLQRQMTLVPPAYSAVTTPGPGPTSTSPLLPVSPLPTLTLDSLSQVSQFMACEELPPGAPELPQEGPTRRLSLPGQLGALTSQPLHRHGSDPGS

| Compound | hERG current change (%, negative = inhibition) at 10uM [%] |
| --- | --- |
| CN(C(=O)CSc1nnnn1-c1ccc(O)cc1)C1CCS(=O)(=O)C1 (stereo not drawn) | 14.8 |
| CCc1cccc(C)c1NC(=O)CN(C)Cc1ccccc1F.O=C(O)C(=O)O | -23.8 |
| Cc1ccc(C(=O)OCC(=O)NNC(=O)COc2ccc(Cl)cc2)c(O)c1 | -2.08 |
| NS(=O)(=O)c1cc(C(=O)O)c(NCc2ccco2)cc1Cl | 14.7 |
| COC(=O)n1ccc(C(=O)Nc2ccccc2F)n1 | -8.09 |
| Cc1ccc(Nc2nc(N)nc(CN3CCc4ccccc4C3)n2)cc1 | -72.2 |
| O=C(CCC(=O)N1CCCC1)Nc1ccc([N+](=O)[O-])cc1 | -1.25 |
| COC(=O)c1cc(OC)c(OC)cc1NC(=S)N1CCN(Cc2ccccc2)CC1 | 6.28 |
| COc1ccc(C(=O)NC2CC2)cc1OC1CCN(Cc2ccccc2F)CC1 | -78 |
| CC(=O)N1N=C(c2ccccc2)CC1c1cn(Cc2ccccc2)c2ccccc12 (stereo not drawn) | -13.6 |
| OCCC1CN(Cc2cccc3nonc23)CCN1Cc1ccsc1 (stereo not drawn) | -52.6 |
| CCOC(=O)c1c(NC(=O)CSc2nc3ccccc3[nH]2)sc2c1CC(C)(C)NC2(C)C | -45.2 |
| COC(=O)Cc1ccc(NC(=S)N2CCCC(C)C2)cc1 (stereo not drawn) | 12.7 |
| c1ccc(CSc2nnc(-c3ccco3)n2Cc2ccccc2)cc1 | -46 |
| CN(CCOc1ccccc1)C(=S)Nc1ccc(OC(F)F)cc1 | -55.2 |
| CCc1ccc(NC(=O)COc2coc(CN3CCN(c4ccccc4)CC3)cc2=O)cc1 | 12.3 |
| CC(C)CCNC(=O)C12CN(Cc3ccccc3)CC1C(c1cccc([N+](=O)[O-])c1)=NO2 (stereo not drawn) | -32.9 |
| Cc1ccc(S(=O)(=O)N2CCN(Cc3ccccc3)CC2)c(C)c1N(C)S(=O)(=O)c1ccccc1 | 5.81 |
| CCCNC(=O)N1CCC(Cc2ccccc2)CC1 | 16.6 |
| CC(COc1ccc(/C=C/c2ccccc2)cc1)[N+](C)(C)C.[I-] (stereo not drawn) | -9.04 |
| Cc1cc(C)n(C(=O)CSc2nc3ccccc3o2)n1 | 19.3 |
| Cn1nnnc1SCC(=O)Nc1nn(-c2ccccc2)nc1C(N)=O | -13.8 |

| Compound | hERG current change (%, negative = inhibition) at 10uM [%] |
| --- | --- |
| O=C(CCc1cn2ccccc2n1)NC1CCCc2c1cnn2-c1ccccc1F (stereo not drawn) | 0.178 |
| Cn1nc(-c2ccc(Cl)cc2)c2cc(C(=O)NCCCN3CCCC3)sc21 | -59.5 |
| CS(=O)(=O)N1N=C(c2ccccc2)CC1c1ccc2c(c1)OCO2 (stereo not drawn) | 13.9 |
| O=C(CN1CCN(C(=O)C2COc3ccccc3O2)CC1)Nc1ccc(F)cc1 (stereo not drawn) | -75.7 |
| Cc1nc(N=C(N)N)nc2ccccc12 | 23.6 |
| CCN1C(=O)/C(=C\C=C2/C=CC=CN2CC)SC1=S | -5.68 |
| CC(C)Cc1nnc(NC(=O)CCC(=O)N2CCC(C)CC2)s1 | 0.442 |
| CN(C)c1cccc(C(=O)NCc2ccc(Cl)cc2)c1 | -8.25 |
| CCN(c1ccc(F)cc1)S(=O)(=O)c1cccc2nsnc12 | 2.4 |
| Clc1ccc(C(Cn2ccnc2)OCc2c(Cl)cccc2Cl)c(Cl)c1 (stereo not drawn) | -32 |
| Cc1cccc(N2CCN(C(=O)c3ccc(CNc4c(N5CCC(C)CC5)c(=O)c4=O)cc3)CC2C)c1 (stereo not drawn) | -10.4 |
| CC1(C)NC(=O)N(CC(=O)NNC(=O)c2ccccc2F)C1=O | 3.42 |
| N#C/C(C(=O)NCc1ccccc1)=C1/N=C(NC(=O)c2ccco2)c2ccccc21 | 10.3 |
| CN(Cc1ccccc1)S(=O)(=O)c1ccc(N2CCCC2=O)cc1 | -12.7 |
| CC1(C)CC(=O)C2=C(C1)NC(=O)NC2c1ccccc1Cl (stereo not drawn) | 16.3 |
| COC(=O)c1ccc(N2C(=O)C3CC(C)=C(C)CC3C2=O)cc1 (stereo not drawn) | 3.73 |
| CCOC(=O)c1cnc2ccc(OC)cc2c1NCCc1ccc(OC)c(OC)c1 | -76.6 |
| O=[N+]([O-])c1cccc(N(CC(O)CN2CCCCC2)S(=O)(=O)c2ccccc2)c1 (stereo not drawn) | -43.8 |
| CN(C)S(=O)(=O)c1ccc(Cl)c(NC(=O)CSc2nc3ccccc3c(=O)n2CCCN2CCOCC2)c1 | -73.9 |
| Cc1ccc(N/C(N)=N/c2nc(C(F)(F)F)cc(C(F)(F)F)n2)cc1 | 18.9 |
| O=C1C=C(NCc2ccc(Cl)cc2)CCC1 | -25.2 |
| COc1ccc(-n2nc3c(c2NC(=O)c2ccc(Br)cc2)CS(=O)C3)cc1 (stereo not drawn) | -50.8 |

| Compound | hERG current change (%, negative = inhibition) at 10uM [%] |
| --- | --- |
| CCCCN=C1NN=C(c2cccc([N+](=O)[O-])c2)CS1.Cl | -4.82 |
| Cc1[nH]c(C)c(S(=O)(=O)Nc2ccccc2Cl)c1C(=O)N1CCCC1 | 15.7 |
| O=C(O)c1ccn(CSc2cc(Cl)ccc2Cl)n1 | 5.46 |
| Cl.O=C(O)CCNc1nc(-c2ccccc2)nc2ccccc12 | 2.17 |
| CCn1c(SCC(=O)Nc2nc(C)cs2)nnc1-c1ccoc1C | -1.96 |
| Cc1cc(OCCOCCNC(C)C)cc(C)c1Cl.O=C(O)C(=O)O | -47.3 |
| CSc1nc(N(C)NC(=O)c2ccc(Cl)cc2)c2ccccc2n1 | 2.16 |
| CC(=O)c1ccc(N2CCN(C(=O)Nc3ccc(C)cc3)CC2)cc1 | -4.03 |
| O=[N+]([O-])c1cc2c(c(CSc3nnc4ccccn34)c1)OCOC2 | -12.4 |
| O=C(Nc1c2c(nn1-c1cccc(Cl)c1)CS(=O)(=O)C2)C1CC1 | -66.9 |
| O=C(CNC(=S)N(CCCN1CCOCC1)Cc1cccs1)NCc1ccccc1Cl | -54.2 |
| Cc1[nH]n(-c2ccc([N+](=O)[O-])cc2)c(=O)c1C=NCCN1CCN(C(=O)c2cccc(F)c2)CC1 | -73.4 |
| Cc1ccc(-c2csc(NC(=O)CSc3nc4ccccc4c(=O)n3CCCN(C)C)n2)cc1 | -35.2 |
| O=C(CCCCn1c(=S)[nH]c2ccsc2c1=O)NCc1ccco1 | 16.6 |
| Cc1cccc(NS(=O)(=O)c2cccc(C(=O)N3CCCCCC3)c2)c1 | -3.09 |
| CCN(CC)CCN(C(=O)c1ccc2c(c1)OCCO2)c1nc2cc(C)cc(C)c2s1.Cl | -69.9 |
| O=C(Nc1nccs1)c1ccc(COc2ccccc2)o1 | 15.6 |
| CCOc1ccc(Nc2ccc([N+](=O)[O-])c3nonc23)cc1 | -53.9 |
| Cc1nc(-c2cccc(S(=O)(=O)N3CCCCCC3)c2)cs1 | -23.2 |
| CC(C)COC(=O)N1CC(O)CC1C(=O)O (stereo not drawn) | 25.3 |
| CCOC(=O)c1cc2c(=O)n3cccc(C)c3nc2n(CCOC)c1=NC(C)=O | -16.3 |
| Fc1ccccc1-c1csc(=Nc2cccnc2)n1CCCn1ccnc1 | -60.1 |

| Compound | hERG current change (%, negative = inhibition) at 10uM [%] |
| --- | --- |
| Nc1nnc(SCC(=O)NC2CCCCC2)n1-c1ccccc1 | 6.78 |
| O=C(Cn1cnnn1)Nc1cccc(S(=O)(=O)N2CCCCC2)c1 | 18.2 |
| O=C(CSc1ncnc2sccc12)Nc1ccccc1 | 21.2 |
| O=c1[nH]nc(Cc2ccc3ccccc3n2)c2ccccc12 | 1.36 |
| COc1ccc(-c2[nH]ncc2CN(CCO)Cc2cccs2)c(F)c1 | 4.65 |
| O=C(CN1C(=O)NC2(CCCc3ccccc32)C1=O)c1ccc(Br)cc1 (stereo not drawn) | -20.4 |
| CCc1ccc(Nc2nc(C)cc(C)n2)cc1.Cl | -1.21 |
| CCCC(=O)N1CCC(Cc2ccccc2)CC1 | 9.83 |
| COc1ccc(C(=O)C2CCN(C(=O)c3ccco3)CC2)cc1 | -13.4 |
| COCC(=O)NC1CCN(CC(=O)Nc2ccc(OC)cc2[N+](=O)[O-])CC1 | -2.46 |
| CC(C)(C)c1ccc(C(=O)NCCC(=O)N2CCCC2)cc1 | 16.4 |
| Cc1ccc2oc(-c3ccccc3)nc2c1 | 11.3 |
| Cc1ccc(-c2nc(-c3ccccn3)sc2CC(=O)O)cc1 | 2.76 |
| CCOc1ccc(CN2CCN(C/C=C/c3ccc(OC)cc3)CC2CCO)cc1 (stereo not drawn) | -88.7 |
| CCCCn1c(O)c(N=NC(=O)c2ccccc2NS(=O)(=O)c2cccs2)c2ccccc21 | -2.54 |
| Cc1ccc(S(=O)(=O)NCCC(=O)NCc2ccccn2)cc1 | 11.1 |
| Cc1cccc(N2CCN(C3=NC(=O)C(Cc4ccccc4)S3)CC2)c1 (stereo not drawn) | -30.7 |
| CCOC(=O)Cn1nnnc1CN(CCc1ccccc1)Cc1cc2cc(CC)ccc2[nH]c1=O | -4.43 |
| CCCCC/C=C/C1=CC(=O)C[C@H](c2ccc(Cl)cc2)C1 | -47.4 |
| CC1CCC(C(C)C)C(OCC(O)CN2CCCC(C)C2)C1.Cl (stereo not drawn) | -31.6 |
| O=[N+]([O-])c1ccc(N2CCNCC2)cc1NCc1ccco1 | -28.2 |
